For assay [1], the target named is Casein kinase I isoform gamma-2 (Homo sapiens) (UniProt P78368). Conditions: at 1 µM.
Assay [2] addresses Casein kinase I isoform gamma-3 (Homo sapiens) (UniProt Q9Y6M4). Conditions: at 0.1 µM.
Assay [3] has the same target. The following applies: at 1 µM.
Assay [4] deals with Cyclin-dependent kinase 1 (Homo sapiens) (UniProt P06493). The following applies: at 0.1 µM.
For assay [5] the target is unchanged. The following applies: at 1 µM.
Assay [6] addresses Cyclin-dependent kinase 2 (Homo sapiens) (UniProt P24941). Conditions: at 0.1 µM.
The target is the same in assay [7]. Conditions: at 1 µM.
Assay [8] shares this target. The following applies: at 0.1 µM. The source holds these as a separate data set.
For assay [9] the target is unchanged. The following applies: at 1 µM. This is another data set of the same source.
Assay [10] deals with T1, CDK3/Cyclin E (Homo sapiens) (UniProt P24864+Q00526). Conditions: at 0.1 µM.
T1 sequence (P24864 whole entry, looked up): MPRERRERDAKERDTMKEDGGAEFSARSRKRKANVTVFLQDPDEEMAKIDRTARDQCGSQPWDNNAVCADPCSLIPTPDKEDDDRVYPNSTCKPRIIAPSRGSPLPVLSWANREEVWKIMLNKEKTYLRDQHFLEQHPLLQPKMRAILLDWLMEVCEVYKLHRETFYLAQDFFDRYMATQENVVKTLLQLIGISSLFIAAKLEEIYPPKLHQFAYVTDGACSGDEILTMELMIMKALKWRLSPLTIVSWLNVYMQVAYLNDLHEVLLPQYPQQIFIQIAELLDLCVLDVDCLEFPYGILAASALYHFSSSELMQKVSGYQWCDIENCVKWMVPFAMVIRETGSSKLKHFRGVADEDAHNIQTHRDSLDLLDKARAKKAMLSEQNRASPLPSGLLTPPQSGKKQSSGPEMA
T1 sequence (Q00526 whole entry, looked up): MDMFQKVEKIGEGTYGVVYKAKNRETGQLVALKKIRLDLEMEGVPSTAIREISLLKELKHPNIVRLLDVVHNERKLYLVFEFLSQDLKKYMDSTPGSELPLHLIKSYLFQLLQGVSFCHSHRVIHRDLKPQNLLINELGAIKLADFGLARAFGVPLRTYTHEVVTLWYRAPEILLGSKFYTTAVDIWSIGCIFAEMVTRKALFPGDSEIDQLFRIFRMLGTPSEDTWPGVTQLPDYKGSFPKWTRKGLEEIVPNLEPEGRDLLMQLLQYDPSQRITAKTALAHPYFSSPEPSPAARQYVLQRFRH
Assay [11] addresses T1, CDK3/Cyclin E (Homo sapiens). The following applies: at 1 µM.
The target of assay [12] is Cyclin-dependent kinase 4 (Homo sapiens) (UniProt P11802). Conditions: at 0.1 µM.
Cyclin-dependent kinase 4 (Homo sapiens), sequence (P11802 whole entry): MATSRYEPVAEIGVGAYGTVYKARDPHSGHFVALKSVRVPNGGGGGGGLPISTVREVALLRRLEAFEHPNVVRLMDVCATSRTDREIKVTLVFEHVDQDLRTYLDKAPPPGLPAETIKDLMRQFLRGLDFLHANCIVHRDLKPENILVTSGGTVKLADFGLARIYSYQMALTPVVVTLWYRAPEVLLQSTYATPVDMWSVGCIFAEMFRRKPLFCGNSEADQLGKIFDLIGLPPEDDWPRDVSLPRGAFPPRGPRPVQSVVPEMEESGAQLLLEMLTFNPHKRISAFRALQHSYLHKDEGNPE
Assay [13] shares this target. Conditions: at 1 µM.
Assay [14] concerns the target Cyclin-dependent kinase 5 (Homo sapiens) (UniProt Q00535). Conditions: at 0.1 µM.
Assay [15] has the same target. The following applies: at 1 µM.
Assay [16] addresses Cyclin-dependent kinase 6 (Homo sapiens) (UniProt Q00534). The following applies: at 0.1 µM.
For assay [17] the target is unchanged. Conditions: at 1 µM.
The target in assay [18] is Dual specificity protein kinase CLK2 (Homo sapiens) (UniProt P49760). Conditions: at 0.1 µM.
Dual specificity protein kinase CLK2 (Homo sapiens), sequence (P49760 whole entry, looked up): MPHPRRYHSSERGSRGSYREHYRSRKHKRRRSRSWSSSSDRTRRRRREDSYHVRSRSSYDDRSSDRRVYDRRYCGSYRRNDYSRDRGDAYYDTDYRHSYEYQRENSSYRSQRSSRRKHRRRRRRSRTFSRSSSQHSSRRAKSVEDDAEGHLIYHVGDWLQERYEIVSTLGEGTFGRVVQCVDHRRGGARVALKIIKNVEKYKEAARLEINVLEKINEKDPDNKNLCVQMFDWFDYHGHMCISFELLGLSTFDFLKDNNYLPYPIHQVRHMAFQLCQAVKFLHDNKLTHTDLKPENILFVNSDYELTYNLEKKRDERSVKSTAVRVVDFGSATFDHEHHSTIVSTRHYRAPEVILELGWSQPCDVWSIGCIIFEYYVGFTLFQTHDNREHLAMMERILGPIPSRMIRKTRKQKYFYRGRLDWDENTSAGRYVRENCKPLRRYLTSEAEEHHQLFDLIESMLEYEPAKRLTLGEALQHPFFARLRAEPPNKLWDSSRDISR
Assay [19] shares this target. Conditions: at 1 µM.
Assay [20] addresses Dual specificity protein kinase CLK3 (Homo sapiens) (UniProt P49761). Conditions: at 0.1 µM.

Casein kinase I isoform gamma-3 (Homo sapiens), sequence (Q9Y6M4 whole entry, looked up, canonical isoform): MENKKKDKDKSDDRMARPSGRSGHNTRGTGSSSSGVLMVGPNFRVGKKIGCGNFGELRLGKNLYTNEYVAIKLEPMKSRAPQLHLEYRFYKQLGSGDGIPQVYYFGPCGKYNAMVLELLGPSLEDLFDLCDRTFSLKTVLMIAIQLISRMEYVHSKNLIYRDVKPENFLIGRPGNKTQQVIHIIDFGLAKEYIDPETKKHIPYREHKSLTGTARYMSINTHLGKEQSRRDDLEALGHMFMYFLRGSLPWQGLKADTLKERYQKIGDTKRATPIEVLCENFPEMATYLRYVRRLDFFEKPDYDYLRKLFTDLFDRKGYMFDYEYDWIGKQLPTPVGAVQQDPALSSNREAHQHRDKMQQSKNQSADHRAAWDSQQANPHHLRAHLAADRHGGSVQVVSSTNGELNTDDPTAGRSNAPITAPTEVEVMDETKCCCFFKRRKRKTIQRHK
Cyclin-dependent kinase 5 (Homo sapiens), sequence (Q00535 whole entry, looked up): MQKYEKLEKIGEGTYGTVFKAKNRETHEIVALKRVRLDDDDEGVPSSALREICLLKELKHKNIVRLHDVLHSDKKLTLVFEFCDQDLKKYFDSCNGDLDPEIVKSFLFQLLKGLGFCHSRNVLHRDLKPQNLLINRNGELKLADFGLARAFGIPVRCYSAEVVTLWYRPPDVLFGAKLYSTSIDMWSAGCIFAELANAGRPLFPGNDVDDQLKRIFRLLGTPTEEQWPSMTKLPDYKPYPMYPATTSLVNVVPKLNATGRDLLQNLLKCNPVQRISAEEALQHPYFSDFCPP
Casein kinase I isoform gamma-2 (Homo sapiens), sequence (P78368 whole entry, looked up, canonical isoform): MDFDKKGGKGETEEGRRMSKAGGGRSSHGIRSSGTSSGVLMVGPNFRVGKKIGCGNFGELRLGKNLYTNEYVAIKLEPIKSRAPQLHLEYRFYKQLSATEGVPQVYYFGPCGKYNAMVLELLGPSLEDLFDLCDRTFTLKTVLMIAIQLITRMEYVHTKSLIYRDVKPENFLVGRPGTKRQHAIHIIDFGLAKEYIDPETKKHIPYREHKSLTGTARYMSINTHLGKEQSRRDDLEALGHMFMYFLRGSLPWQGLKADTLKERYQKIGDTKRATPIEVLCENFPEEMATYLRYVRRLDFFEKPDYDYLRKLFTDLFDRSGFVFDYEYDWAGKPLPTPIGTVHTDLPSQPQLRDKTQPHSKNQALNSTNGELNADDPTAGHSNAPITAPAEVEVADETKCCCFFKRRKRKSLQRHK
Cyclin-dependent kinase 6 (Homo sapiens), sequence (Q00534 whole entry): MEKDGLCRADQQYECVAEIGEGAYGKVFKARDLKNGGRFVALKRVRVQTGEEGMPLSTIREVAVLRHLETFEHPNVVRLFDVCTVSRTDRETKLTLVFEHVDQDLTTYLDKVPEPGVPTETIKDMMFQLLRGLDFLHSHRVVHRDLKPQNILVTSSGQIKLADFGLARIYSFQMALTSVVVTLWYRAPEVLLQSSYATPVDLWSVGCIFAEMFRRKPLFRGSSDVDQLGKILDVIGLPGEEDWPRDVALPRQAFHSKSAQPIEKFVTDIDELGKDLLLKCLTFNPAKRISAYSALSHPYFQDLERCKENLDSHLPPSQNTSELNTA
Dual specificity protein kinase CLK3 (Homo sapiens), sequence (P49761 whole entry, looked up): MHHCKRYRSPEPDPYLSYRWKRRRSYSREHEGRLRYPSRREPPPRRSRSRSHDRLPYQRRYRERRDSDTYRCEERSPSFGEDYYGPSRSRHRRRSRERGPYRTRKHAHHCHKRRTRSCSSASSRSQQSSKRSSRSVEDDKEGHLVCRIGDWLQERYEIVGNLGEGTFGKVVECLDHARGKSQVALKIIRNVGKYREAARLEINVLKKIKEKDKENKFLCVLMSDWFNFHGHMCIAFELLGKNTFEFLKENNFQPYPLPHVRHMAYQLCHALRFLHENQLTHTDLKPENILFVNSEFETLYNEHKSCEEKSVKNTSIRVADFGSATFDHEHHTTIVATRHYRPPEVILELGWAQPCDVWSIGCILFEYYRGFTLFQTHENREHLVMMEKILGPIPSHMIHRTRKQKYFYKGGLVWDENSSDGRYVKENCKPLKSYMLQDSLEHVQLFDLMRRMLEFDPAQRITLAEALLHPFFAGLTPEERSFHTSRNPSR
Cyclin-dependent kinase 1 (Homo sapiens), sequence (P06493 whole entry, looked up): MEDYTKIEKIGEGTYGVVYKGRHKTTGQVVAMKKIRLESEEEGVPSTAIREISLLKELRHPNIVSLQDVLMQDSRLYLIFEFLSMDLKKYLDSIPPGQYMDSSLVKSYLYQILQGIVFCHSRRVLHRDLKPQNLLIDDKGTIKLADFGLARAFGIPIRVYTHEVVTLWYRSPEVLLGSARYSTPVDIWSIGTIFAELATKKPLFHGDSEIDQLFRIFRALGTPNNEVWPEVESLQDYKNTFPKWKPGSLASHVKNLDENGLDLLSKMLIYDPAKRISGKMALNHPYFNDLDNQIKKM

In the case of `Clc1ccc(-c2nn3ncccc3c2-c2ccnc(Nc3ccccc3)n2)cc1`, the inhibition (usually the drop in the measured response relative to a control, in per cent) was 1.83% in assay [1]; 1.6% in assay [2]; 4.02% in [3]; 0.56% in [4]; 1.32% in assay [5]; 1.43% in [6]. The inhibition in assay [7] is 3.91%; in assay [8], 1.3%; in [9], 2.48%; in [10], 1.03%; in [11] it was -0.36%; in assay [12], 1.45%. Also, the inhibition in [13] was 2.58%; in assay [14], 0.66%; in assay [15], 1.41%; in [16] it was 1.16%; in [17], 4.53%; in [18], -0.96%. The inhibition stood at 1.58% in assay [19] and 1.63% in [20].

In the case of `Cc1ccc(O)cc1Nc1ccnc2cc(-c3ccccn3)ccc12`, the inhibition in assay [1] was found to be 6.53%; in assay [2], 4.03%; in assay [3], 6.72%; in [4], 0.02%; in [5], 1.83%; in assay [6], 0.84%. Further, the inhibition in [7] is 6.62%; in [8], 3.98%; in assay [9], 4.84%; in assay [10], 1.95%; in assay [11] it was -0.7%; in [12] it was 3.48%. Further, the inhibition amounted to 4.45% in [13]; 0.73% in assay [14]; 1.9% in assay [15]; 1.92% in [16]; 4.31% in [17]; 1.89% in assay [18]. In addition, the results for the inhibition in [19] and in [20] were 3.5% and 2.09%, respectively.

`CCn1c(-c2nonc2N)nc2ccccc21`: the inhibition in assay [1] is 2.97%; in assay [2], 0.54%; in assay [3] it was 4.86%; in assay [4], -0.3%; in [5] it was 0.59%; in assay [6] it was 1.31%. Further, the inhibition in assay [7] was 2.17%; in [8] it was 1.38%; in [9], 4.31%; in [10], 1.63%; in [11], 1.41%; in [12], 1.45%. Moreover, the inhibition in [13] worked out at 3.08%; in assay [14] it was 0.59%; in assay [15], 1.17%; in assay [16] it was 1.48%; in assay [17] it was 1.55%; in assay [18] it was 2.35%. The results for the inhibition in assay [19] and in assay [20] were 4.78% and 1.2%, respectively.

With `CCn1c(-c2nonc2N)nc2c(C#CC(C)(C)O)ncc(OC3CCNCC3)c21`, the inhibition in assay [1] amounted to 3.98%; in assay [2], 2.65%; in [3] it was 3.15%; in assay [4], 2.33%; in [5], 2.34%; in assay [6], 3.56%. Further, the inhibition in assay [7] was 1.76%; in assay [8] it was 1.95%; in assay [9], 3.09%; in assay [10], -1.98%; in assay [11], -2.14%; in assay [12], 2.68%. Further, the inhibition in assay [13] was 3.11%; in assay [14], 0.91%; in [15], 2.08%; in [16], -2.96%; in assay [17] it was -1.44%; in [18] it was 2.21%. Besides, the inhibition in assay [19] was found to be 18%; in assay [20] it was 0.62%.

`COc1cccc(-c2c[nH]c3c(N/N=C/c4ccncc4)ncnc23)c1`: the inhibition in assay [1] turned out to be 4.26%; in assay [2], 1.09%; in [3] it was 4.42%; in [4], 42%; in assay [5] it was 74.2%; in assay [6], 30.4%. The inhibition stood at 73.7% in [7]; 9.46% in [8]; 45.5% in assay [9]; 6.61% in assay [10]; 51.3% in [11]; 10.5% in assay [12]. Also, the inhibition in assay [13] is 45.7%; in assay [14], 38.8%; in [15] it was 73.1%; in assay [16], 12.2%; in assay [17] it was 51.4%; in assay [18] it was 2.83%. Moreover, the inhibition is 20.4% in [19] and 2.11% in assay [20].

`CCn1c(-c2nonc2N)nc2cnc(Oc3cccc(NC(=O)c4ccc(N(C)C)cc4)c3)cc21`: the inhibition worked out at 1.09% in assay [1]; 0.95% in [2]; 0.52% in assay [3]; 0.43% in assay [4]; 0.67% in assay [5]; 1.74% in assay [6]. For the same compound, the inhibition in assay [7] is 8.52%; in assay [8] it was 1.65%; in assay [9], 2.7%; in assay [10], -1.33%; in assay [11] it was -1.3%; in [12], 1.81%. The inhibition in assay [13] was 1.34%; in [14], 0.66%; in assay [15], 1.93%; in assay [16] it was -1.64%; in assay [17], 1.62%; in assay [18] it was -0.04%. The inhibition stood at 1.15% in assay [19] and 0.38% in assay [20].

`COc1ccc(-c2nn3ncccc3c2-c2ccnc(Nc3ccc4c(c3)OCCO4)n2)cc1`: the inhibition in assay [1] was found to be 3.08%; in [2], 0.17%; in [3] it was 1.38%; in assay [4] it was 0.5%; in [5], 1.38%; in assay [6], 0.22%. For the same compound, the inhibition in [7] is 0.43%; in assay [8] it was -0.84%; in assay [9], -0.22%; in assay [10] it was -2.12%; in assay [11] it was -2.16%; in assay [12], -0.27%. In addition, the inhibition in assay [13] is 2.65%; in [14], -0.08%; in assay [15], 2.41%; in [16], -4.12%; in assay [17], -0.81%; in [18], 0.37%. The inhibition in assay [19] was 0.98%; in assay [20], -0.22%.

Consider `[O-][S+]1CCN(Cc2ccc(-c3ccc4ncnc(Nc5ccc(OCc6cccc(F)c6)c(Cl)c5)c4c3)o2)CC1`, for which the inhibition in assay [1] was 5.36%; in assay [2], 4.15%; in assay [3], 2.36%; in assay [4], 2.01%; in [5], -1.04%; in [6], 3.62%. In addition, the inhibition in [7] was 4.32%; in [8], 5.35%; in assay [9] it was 6.57%; in [10] it was 0.55%; in assay [11], -2.03%; in [12], 3.89%. The inhibition in assay [13] came to 6.99%; in assay [14], 4%; in [15] it was 3.88%; in [16] it was 0.87%; in assay [17], 3.99%; in [18], 1.02%. Further, the inhibition in assay [19] is -0.02%; in assay [20] it was 1.18%.

In the case of `CCn1c(-c2nonc2N)nc2c(C#CC(C)(C)O)nc(OC[C@H](N)c3ccccc3)cc21`, the inhibition in assay [1] was 5.45%; in [2], 1.72%; in assay [3], 4.23%; in assay [4], 2.55%; in assay [5], 0.95%; in assay [6] it was 3.52%. Besides, the inhibition is 4.36% in [7]; 0.77% in [8]; 2.97% in assay [9]; -2.75% in [10]; -0.33% in [11]; 2.31% in assay [12]. The inhibition in assay [13] is 2.26%; in assay [14] it was 1.23%; in assay [15], 3.05%; in assay [16], -3.58%; in assay [17], -0.97%; in assay [18], 1.87%. Further, the inhibition was 12.1% in [19] and 1.29% in assay [20].

Turning to `c1cc(-c2cnn3nc(N4CCOCC4)ccc23)nc(NC2CC2)n1`, the inhibition in [1] came to 10.4%; in assay [2] it was 2.89%; in assay [3], 8.91%; in [4], 2.3%; in assay [5], 21.7%; in assay [6], 6.45%. The inhibition was determined as 50.7% in assay [7]; 9.31% in [8]; 43.2% in [9]; 2.41% in assay [10]; 17.4% in [11]; 15% in [12]. In addition, the inhibition in assay [13] is 57.8%; in assay [14], 2.71%; in assay [15], 23.3%; in [16] it was 11.8%; in [17] it was 30.7%; in assay [18], 9.32%. Moreover, the inhibition in assay [19] turned out to be 52%; in assay [20], 1.88%.

Consider `NS(=O)(=O)c1ccc(N/N=C2\C(=O)Nc3ccc4ncccc4c32)cc1`, for which the inhibition in assay [1] was found to be 7.05%; in assay [2], 1.94%; in assay [3], 12.7%; in assay [4], 61.3%; in assay [5], 80.5%; in assay [6] it was 93.4%. For the same compound, the inhibition in assay [7] worked out at 86.6%; in [8], 83.1%; in [9], 84.3%; in [10], 79.7%; in assay [11] it was 99.2%; in assay [12], 48%. Further, the inhibition in assay [13] was 76.2%; in [14] it was 79%; in [15], 83.4%; in assay [16] it was 53.5%; in assay [17] it was 81.4%; in assay [18], 19.3%. Further, the inhibition in assay [19] is 72.3%; in assay [20] it was 2.36%.

Regarding `O=C(Nc1n[nH]c2cc(-c3ccc(F)cc3)ccc12)C1CC1`, the inhibition is 3.16% in assay [1]; 1.93% in [2]; 3.02% in assay [3]; 0.08% in [4]; 4.52% in [5]; -0.94% in assay [6]. Moreover, the inhibition was 5.81% in assay [7]; 2.56% in assay [8]; 6.81% in assay [9]; 2.18% in assay [10]; 2.42% in assay [11]; 2.64% in assay [12]. Moreover, the inhibition is 6.92% in [13]; 0.56% in assay [14]; 3.03% in assay [15]; -1.47% in assay [16]; 24.6% in assay [17]; 0.75% in [18]. The inhibition amounted to 0.48% in [19] and 1.11% in assay [20].

As to `Cc1cccc2c1NC(=O)/C2=N\Nc1ccc(S(N)(=O)=O)cc1`, the inhibition in [1] turned out to be 2.46%; in assay [2] it was 0.83%; in assay [3], 1.98%; in assay [4], 0.2%; in assay [5], 2.23%; in assay [6] it was 1.45%. Besides, the inhibition in assay [7] worked out at 3.8%; in [8], 2.45%; in [9] it was 3.99%; in [10] it was 2.34%; in assay [11], 2.03%; in assay [12], 3.28%. The inhibition was 5.14% in assay [13]; 0.68% in [14]; 2.95% in [15]; 5.03% in assay [16]; 10.7% in assay [17]; 1.48% in [18]. The inhibition in assay [19] stood at 2.98%; in [20], 1.44%.

Source of the values: ChEMBL document CHEMBL1961873, “Compounds: GSK PKIS; Assays: Nanosyn kinase panel” (2012).
